Test results published in PubChem BioAssay (NCI).
Compounds without any hit were thinned out: in the full panel of roughly 83,000, 20% have a hit.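 Single-dose data. Exposure time 48 hours. Values below 10 considered active.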 Active and inactive are the calls of the source.

test system: IGROV1 ovarian; assay: NCI-60 one-dose screen, 48 h (100 = growth as untreated, 0 = no growth, -100 = all killed); details: 10 µM unless noted
Procedure: Growth inhibition of the IGROV1 human tumor cell line is measured as a screen for anti-cancer activity. Cells are grown in 96 well plates and exposed to the test compound for 48 hours. Compounds are tested at a single concentration, which is 10^-5 M for most compounds. The reported endpoint is percent growth (GI% or GIPRCNT), where numbers from 0 - 100% represent growth inhibition, and numbers from -100% - 0 represent cell death. For example, a value of 40 represents 60% growth inhibition. A value of 0 means no net growth occurred over the course of the experiment. A value of -40 indicates 40% of cells at the beginning of the experiment died by the end of the experiment. A value of -100 means all cells are dead at the end of the experiment.
NCI-60 Human Tumor Cell Lines Screen was performed using the standard one-dose NCI protocol, which is described in more detail at https://dtp.cancer.gov/discovery_development/nci-60/default.htm.
Compounds with GIPRCNT values below 10 were considered active. Activity score was based on GIPRCNT using the following formula: […]
Score is 0 for GIPRCNT values of 100 or above, 50 for GIPRCNT values of 0, and 100 for GIPRCNT values of -100.

Row | SMILES | growth
1 | Clc1nccc2c(-c3csc(-c4c[nH]c5ccccc45)n3)c[nH]c12 | 68.6% (inactive)
2 | CCCCC(=O)Nc1ncc(Cc2ccccc2Cl)s1 | 45.4% (inactive)
3 | CC12CCC(/C(=C/NNc3ccc([N+](=O)[O-])cc3[N+](=O)[O-])C1=O)C2(C)C (stereo not given) | 68.6% (inactive)
4 | COc1cc(Nc2ncccc2NC(=O)c2cn(Cc3cccc(Oc4ccccc4)c3)nn2)cc(OC)c1 | 99.3% (inactive)
5 | N#Cc1c(NC(=O)c2cccs2)[n+]([O-])c2ccc(Cl)cc2[n+]1[O-] | -19.9% (active)
6 | COc1ccc(-c2ccc(=O)oc2C#Cc2cc(OC)c(OC)c(OC)c2)cc1O | 28.9% (inactive)
7 | COc1ccc(-c2ccc(-c3ccc(C(=N)N)cn3)s2)cc1 | 89% (inactive)
8 | N=c1c2c(=N)n3c(nc2nc2n1-c1ccccc1Sc1ccccc1-2)sc1cc(Cl)ccc13 | 38.7% (inactive)
9 | O=C1NC(=Nc2ccc(O)cc2)S/C1=C\c1cccs1 | 38.5% (inactive)
10 | COc1ccc(NC(=O)c2cccc(C3CCc4c(cc(OC)c(OC)c4OC)O3)c2)cc1 (stereo not given) | 37.6% (inactive)
11 | Cc1ccc(C)c2c1C(O)(C#Cc1ccccc1)c1ccccc1C2(O)C#Cc1ccccc1 (stereo not given) | -12.5% (active)
12 | Cc1nc2sc(C(=O)Nc3ccccc3)c(N)c2cc1C(=O)/C=C/c1ccccc1 | -7.01% (active)
13 | COc1cc(-c2nc3ccc(C)cc3[nH]2)ccc1OCC(=O)N=Nc1c(O)[nH]c2ccc(Cl)cc12 | 4.74% (active)
14 | CS(=O)(=O)Nc1cncc(-c2ccc3ncnc(Nc4ccc(F)c(Cl)c4)c3c2)c1 | -17.2% (active)
15 | CCN(CC)CCNC(=O)c1ccc(-c2nc3ccc4[nH]ncc4c3c3c2CCCC3)cc1 | 35.3% (inactive)
16 | O=C(/C=C\c1ccco1)/C=C/c1ccco1 | 110% (inactive)
17 | CN1CCN(C(=O)c2cc(-c3ccc4ncnc(N5CCc6cc(F)c(Cl)cc65)c4c3)cnc2N)CC1 | -33.4% (active)
18 | C/C(=N\O)C(=O)NCCCCCC(=O)Nc1ccccc1 | 111% (inactive)
19 | Cc1[nH]c(C(=O)Nc2ccc(C(N)=O)cc2NC(C)C)c(Cl)c1Cl | 85.1% (inactive)
20 | CN1C(=O)N(C)C2C1NC(=S)N2/N=C/C=C/c1ccccc1[N+](=O)[O-] (stereo not given) | 44.3% (inactive)

Row | SMILES | growth
21 | COc1cccc(/C=C/C(=O)c2cc3c(N)c(C(=O)Nc4cccc(Cl)c4C)sc3nc2C)c1 | -18.7% (active)
22 | O=c1oc2c(cnc3ccccc32)cc1-c1cccs1 | 99.7% (inactive)
23 | O=C(CSc1nnc2sc(Nc3cccc(Cl)c3)nn12)c1ccc(F)cc1 | 101% (inactive)
24 | Cc1ccc(-c2csc(NC(=O)N3CCN(c4cc5c(cc4F)c(=O)c(C(=O)O)cn5C4CC4)CC3)n2)cc1 | 17% (inactive)
25 | CC(C)=CC(=O)N[C@@H]1CC2CCC3C(CC[C@@]4(C)C3CC[C@@H]4C(C)N(C)C)[C@@]2(C)C[C@@H]1O (stereo not given in full) | 61.9% (inactive)
26 | CN1CCN(Cc2ccc(NC(=O)c3cncc(C#Cc4cncc5[nH]ncc45)c3)cc2C(F)(F)F)CC1 | -43.8% (active)
27 | Cn1cc(C(=O)c2nc(-c3c[nH]c4ccc(Br)cc34)no2)c2cc(Br)ccc21 | 69.5% (inactive)
28 | Cc1ccc2[nH]c(-c3ccc(S(C)(=O)=O)cc3)c(/C=N/N=C(N)N)c2c1 | 76.2% (inactive)
29 | COc1cc(C(=O)/C=C/c2c(-c3cccs3)nc3ccccn23)cc(OC)c1OC | 13.1% (inactive)
30 | Cc1ncc(C(=O)Nc2ccc(CN3CCN(C)CC3)c(C(F)(F)F)c2)cc1C#Cc1cnc(N)c2ccncc12 | -42.5% (active)
31 | O=C1NC(=O)c2c1c1c3ccccc3[nH]c1c1oc3ccc(F)cc3c21 | 21.1% (inactive)
32 | Cn1c(=O)c2c(c3ccccc31)OC(N)=C(C#N)C21C(=O)c2ccccc2C1=O | 92.4% (inactive)
33 | CCOC(=O)c1c(NC(=O)c2ccc(C(C)(C)C)cc2)sc2cc(O)ccc12 | 80.8% (inactive)
34 | Cc1cccc(N2CCN(C(=S)c3ccc4c(c3)OCO4)CC2)c1 | 31.3% (inactive)
35 | COc1cc2c3c(c1O)-c1ccccc1[C@@H]1OC(=O)N(CC2)[C@H]31 | 114% (inactive)
36 | O=C1CC2C=CCN2C=C1NC(=O)C1CCCCC1 (stereo not given) | 105% (inactive)
37 | CCn1cc(C(=O)N/N=C/c2ccc(Br)cc2)c(=O)c2cc(F)c(N3CCNC(C)C3)c(F)c21 (stereo not given) | 71.3% (inactive)
38 | CCN(CC)CCCC(C)Nc1ccc2cc(OC)ccc2n1 (stereo not given) | 105% (inactive)
39 | CCN(CC)S(=O)(=O)c1ccc(S(=O)(=O)N2CCC[C@@H](C(=O)N3CCN(C(=O)OC(C)(C)C)CC3)C2)cc1 | 86.1% (inactive)
40 | COc1ccc2c(c1)c(-c1nonc1-c1c[nH]c3ccc(Br)cc13)cn2C | 52.7% (inactive)
